# Assay outcomes deposited in PubChem BioAssay by several laboratories.
# Compounds with a hit are over-represented: about 3.8% of the library has one in this group of screens.
# Jurkat NFkB inh: lowers PMA/ionomycin-induced NF-kB signal in Jurkat cells; PMA/ionomycin-induced NF-kB luciferase reporter, luminescence; inhibition, % at 4 µM; hit rate 0.53% among 330,000; in the data active = inhibition above about 50%
# 697 NFkB inh: lowers PMA/ionomycin-induced NF-kB signal in 697 B cells. 697 B-cell NF-kB luciferase reporter, 16 h. inhibition, % at 4 µM. hit rate 0.33% among 330,000; in the data active = inhibition above about 35%
# A1 inh: inhibitors of the anti-apoptotic protein A1, read as caspase activation | MEF A1-2A-BIM cells, Caspase-Glo 3/7 luminescence, 3 h; percent of clofoctol response, vehicle zero | caspase activation, % (test concentration not listed) | hit rate 0.066% among 330,000;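 active = over half of replicate activation scores above 10%, or exactly half above 10 with the replicate mean above 10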
# Mdm2-MdmX inh: inhibitors of human Mdm2/MdmX interaction | O15151+Q00987 | SaOS-2 split-luciferase Mdm2/MdmX complementation, luminescence | inhibition, % at 8 µM | hit rate 3% among 330,000 | AID 485346;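 active = inhibition of at least 50% at 8 µM in the primary screen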
# Target sequence (O15151 whole entry, looked up): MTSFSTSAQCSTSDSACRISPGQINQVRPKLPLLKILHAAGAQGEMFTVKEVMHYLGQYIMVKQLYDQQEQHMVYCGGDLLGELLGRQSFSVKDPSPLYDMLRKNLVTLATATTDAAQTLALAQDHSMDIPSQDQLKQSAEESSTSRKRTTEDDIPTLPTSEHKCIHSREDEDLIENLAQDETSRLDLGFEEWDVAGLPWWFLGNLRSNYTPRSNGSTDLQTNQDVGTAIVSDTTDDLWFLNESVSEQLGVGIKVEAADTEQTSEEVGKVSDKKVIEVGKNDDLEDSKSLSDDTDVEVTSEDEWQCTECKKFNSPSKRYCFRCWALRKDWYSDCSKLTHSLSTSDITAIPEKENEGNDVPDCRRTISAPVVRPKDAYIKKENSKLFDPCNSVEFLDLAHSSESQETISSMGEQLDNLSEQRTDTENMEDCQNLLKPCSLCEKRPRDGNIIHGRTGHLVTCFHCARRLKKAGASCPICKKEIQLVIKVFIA
# Target sequence (Q00987 whole entry, looked up): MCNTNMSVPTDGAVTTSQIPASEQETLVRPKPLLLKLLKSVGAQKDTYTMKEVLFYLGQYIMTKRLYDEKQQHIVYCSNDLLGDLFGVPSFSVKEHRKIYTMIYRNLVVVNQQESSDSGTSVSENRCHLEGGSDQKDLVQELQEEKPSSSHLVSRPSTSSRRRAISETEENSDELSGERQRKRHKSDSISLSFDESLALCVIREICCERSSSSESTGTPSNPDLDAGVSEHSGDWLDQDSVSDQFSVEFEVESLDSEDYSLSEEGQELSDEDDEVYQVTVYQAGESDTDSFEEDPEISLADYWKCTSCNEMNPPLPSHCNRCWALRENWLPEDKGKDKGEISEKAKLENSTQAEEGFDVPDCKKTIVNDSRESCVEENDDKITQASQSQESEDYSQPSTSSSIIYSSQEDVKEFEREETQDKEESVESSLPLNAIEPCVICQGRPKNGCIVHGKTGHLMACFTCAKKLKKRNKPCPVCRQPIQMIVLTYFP
# NTR1 agonist: NTR1 (human) agonism; P30989; NTR1-U2OS beta-arrestin-GFP spot imaging, agonist mode; activation, % at 20 µM; hit rate 0.17% among 330,000; AID 493036;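 active = activation at or above 40% of the spot to cytoplasm intensity ratio, with at least 20 cells analyzed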;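 note: 0% = DMSO without peptide and 100% = 100 nM NTR1 peptide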
# Beta cell apopt: blocks beta cell apoptosis; hit rate 0.8% among 300,000; AID 435005; protection from apoptosis, % (test concentration not listed); INS-1E cytokine-induced death, ATP luminescence, 48 h; percent of positive-control rescue, neutral wells zero;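 active = Every replicate reaches about 75%, or at least half do and their mean reaches it too, limit read from the data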;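 note: 0% = cytokine-treated negative control wells and 100% = positive control rescue; higher means more ATP so stronger rescue from cytokine killing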
# Mdm2-MdmX conf: confirmation of human Mdm2/MdmX interaction inhibitors; shares compounds with Mdm2-MdmX inh; hit rate 55% among 10,000; inhibition, % at 8 µM; Mdm2-MdmX binding, luminescent assay; in the data active = inhibition above about 40%
# FLuc counter: full-length luciferase inhibition in Mdm2/MdmX counter-screen; hit rate 77% among 6,200; SaOS-2 full-length luciferase counterscreen, luminescence; shares compounds with Mdm2-MdmX inh; inhibition, % at 8 µM;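 active = mean inhibition at 8 µM reaching about 37%, which flags the compound as non-specific, limit read from the data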;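 note: p53-null SaOS-2 cells with luciferase driven by a doxycycline-inducible promoter; compound on cells about two nights before reading with doxycycline added after day one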
# * hit, by the source's call; nt = not tested or not shown.
SMILES,Jurkat NFkB inh,697 NFkB inh,A1 inh,Mdm2-MdmX inh,NTR1 agonist,Beta cell apopt,Mdm2-MdmX conf,FLuc counter
Cc1sc2nc(CSCC(=O)N3CC(C)OC(C)C3)[nH]c(=O)c2c1C (centres undefined),2,2,nt,4,-1,nt,nt,nt
Fc1cc(NC(=S)NCc2ccc(CNC(=S)Nc3ccc(Cl)c(F)c3)cc2)ccc1Cl,-7,10,0,50*,11,16,5,nt
CCCCC(=O)Nc1ccc(C(=O)Nc2ccc(S(=O)(=O)Nc3ccc(C)cc3)cc2)cc1,8,-45,0,63*,7,-3,39,41*
O=C(CN1CCCC1)Nc1ccc(Oc2ccc(NC(=O)CN3CCCC3)cc2)cc1,-24,6,0,56*,0,-1,53*,58*
C[C@@]12C(=O)Nc3cc(F)ccc3C(=O)N1[C@H]1c3cc(Br)ccc3OC[C@@H]1[C@@H]2c1ccccc1,7,6,0,56*,-2,-11,51*,36*
CCn1cc([N+](=O)[O-])c(C(=O)N2N=C(c3ccc(Cl)c(Cl)c3)CC2c2ccccc2O)n1 (centres undefined),-2,-11,0,71*,19,2,42*,71*
O=C(Nc1nc(-c2ccccn2)cs1)c1ncc(Cl)c(Cl)c1Cl,-16,-15,0,74*,1,16,35,nt
CCOc1ccccc1C(=O)N/N=C/c1coc2ccc(Cl)cc2c1=O,15,-29,0,82*,5,1,85*,22
COc1ccc(Nc2c3c(nc4c(-c5ccccc5)c(C)nn24)CCC3)cc1,1,11,1,52*,9,-1,22,nt
Cc1ccc(CN2CC(C(=O)Nc3cc(C)ccn3)CC2=O)cc1 (centres undefined),-90,-59,0,28,0,-26,nt,nt
COc1ccc(N2CCN(CCNC(=O)Nc3ccc(C)cc3Cl)CC2)cc1,-16,9,1,-11,0,5,nt,nt
O=C(CC1C[C@H](C(=O)N2CCOCC2)[C@@]2(CCC3CCCC3)c3[nH]c4ccccc4c3CCN2C1=O)NCCC1=CCCCC1 (some centres undefined),7,4,1,60*,0,5,-16,nt
COc1ccccc1CNC(=O)[C@@H](NC(=O)C1CCN(C(=O)[C@@H]2CCCN2C(=O)OC(C)(C)C)CC1)C(C)C,-8,-6,0,-17,1,-3,nt,nt
CC(NC(=S)Nc1ccc(OC(F)F)c(Cl)c1)C(C)(C)C (centres undefined),2,-29,-2,58*,10,5,16,nt
COc1ccc(CCN(C)C(=O)c2cnc(C)cn2)cc1OC,16,4,0,3,-1,2,nt,nt
CC(OC(=O)CN1C(=O)NC2(CCCC2)C1=O)C(=O)Nc1cccc(Cl)c1 (centres undefined),9,-13,1,45,1,nt,nt,nt
COc1ccc(-c2cc(C)no2)cc1S(=O)(=O)Nc1ccccc1,31,-14,-2,55*,0,-3,67*,63*
O=C(CN1C(=O)NC2(CCc3ccccc32)C1=O)c1ccc(F)cc1 (centres undefined),-3,6,0,1,2,-3,nt,nt
COc1ccc(Cl)cc1NC(=O)COC(=O)c1c(-c2ccccc2)noc1C,-7,-22,0,14,1,8,nt,nt
O=[N+]([O-])c1cncc([N+](=O)[O-])c1Nc1cccc(O)c1,11,-7,-1,33,1,12,nt,nt
CC[C@]12c3[nH]c4ccccc4c3CCN1C(=O)C(CC(=O)NC/C=C(\C)CCC=C(C)C)C[C@@H]2C(=O)N1CCN(C(=O)c2ccco2)CC1 (some centres undefined),11,3,0,54*,6,-11,-2,nt
Cc1nnc(Cn2cnc3c2c(=O)n(C)c(=O)n3C)o1,4,5,0,22,-2,-6,nt,nt
Cc1ccc2c(c1)c1ccc3c(c1n2C)C(=O)C=CC3=O,18,-25,nt,86*,21,nt,71*,57*
COc1ccc(C(CCNC(C)c2ccccc2)C(C)C)cc1 (centres undefined),4,8,1,55*,1,6,30,nt
Cc1cc(N/N=C/c2cccc(Cl)c2)nc(NCc2ccccc2)n1,-1,5,1,30,9,13,nt,nt
SMILES,Jurkat NFkB inh,697 NFkB inh,A1 inh,Mdm2-MdmX inh,NTR1 agonist,Beta cell apopt,Mdm2-MdmX conf,FLuc counter
CCN1CCN(c2cc(C)c3cc(NC(=S)N4CCN(c5ccccc5)CC4)ccc3n2)CC1,-15,-20,1,100*,0,27,44*,52*
Cc1ccc(SCc2ccc(C(=O)NCc3cccnc3)cc2)cc1,4,-39,1,18,0,12,nt,nt
Cc1nc(-c2cccc(NC(=O)COc3ccc(Cl)cc3)c2)cs1,8,13,1,25,13,-6,nt,nt
COc1cc(C(=O)OCCCc2cc3ccccc3c(=O)o2)cc(OC)c1OC,22,7,-1,14,-2,3,nt,nt
CCN1CCN(Cc2ccc(NC(=O)c3cc(NC(=O)c4cnn(-c5ccccc5)c4N)cc(OC)c3)cc2C(F)(F)F)CC1,-27,-20,0,53*,16,109*,22,nt
CN(Cc1ccccc1)C(=O)c1ccc(NC(=O)C2CCN(C(=O)OC(C)(C)C)CC2)cc1,8,-76,0,76*,1,4,59*,32
C[C@H]1CC[C@H]2C(=O)N3[C@H](c4ccccc4Br)[C@@H](C)CC[C@H]3C(=O)N2[C@@H]1c1ccccc1Br,11,-1,-1,79*,9,110*,51*,68*
O=C(CN1C(=O)c2ccccc2S1(=O)=O)c1ccc(O)c(O)c1,21,17,-1,56*,0,2,55*,74*
O=C(NCC(=O)N1CCC2(CC1)NCCc1[nH]cnc12)c1ccc2ccccc2c1,18,13,1,29,0,-4,nt,nt
O=c1oc2ccccc2cc1-c1cn2cccnc2n1,-109,-116,-6,-51,0,8,nt,nt
O=S(=O)(Cc1ccccc1)NCc1cccnc1,20,18,-1,17,0,8,nt,nt
O=[N+]([O-])c1nn(-c2ccc3c(c2)OCCO3)n(O)c1=NCCCO,-36,-104,-2,-9,-2,8,nt,nt
COc1cc(NC(=O)c2cccc(F)c2)ccc1NC(=O)c1cc2ccccc2o1,8,-15,2,87*,5,3,62*,86*
